# Rev-erbA mod – modulators of human Rev-erb alpha DNA binding. P20393. Rev-erbα–FITC-DNA binding, fluorescence polarization, 90 min. activity, % at 10 µM. 370,000 tested, 0.79% active. AID 1259318;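 active = activity above about 14%, limit read from the data; passing the limit was not always enough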
# Target sequence (P20393 whole entry, looked up): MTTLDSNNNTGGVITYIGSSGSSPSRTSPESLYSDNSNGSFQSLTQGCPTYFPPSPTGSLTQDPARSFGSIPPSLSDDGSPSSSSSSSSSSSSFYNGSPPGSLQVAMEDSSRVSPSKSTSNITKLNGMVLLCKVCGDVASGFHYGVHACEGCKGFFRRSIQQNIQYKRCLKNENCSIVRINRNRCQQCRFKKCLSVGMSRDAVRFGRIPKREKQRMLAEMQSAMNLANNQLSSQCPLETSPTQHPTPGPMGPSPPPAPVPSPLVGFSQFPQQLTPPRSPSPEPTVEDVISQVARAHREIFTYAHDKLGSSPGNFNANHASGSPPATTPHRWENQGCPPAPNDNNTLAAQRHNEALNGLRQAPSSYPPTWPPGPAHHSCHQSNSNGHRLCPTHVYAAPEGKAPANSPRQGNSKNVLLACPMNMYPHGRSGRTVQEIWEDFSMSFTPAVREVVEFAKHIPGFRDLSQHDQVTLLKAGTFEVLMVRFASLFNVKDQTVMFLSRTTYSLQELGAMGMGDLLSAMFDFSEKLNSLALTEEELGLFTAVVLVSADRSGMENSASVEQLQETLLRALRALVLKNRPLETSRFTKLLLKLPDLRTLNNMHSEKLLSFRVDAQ
# DAX1 inh-1 – blocks DAX1 repression of SF-1 activated StAR promoter; HEK293T StAR-luciferase reporter, SF-1/DAX-1 repression relief; inhibition, % at 6.8 µM; 370,000 tested, 1.1% active; AID 652010;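 active = inhibition above the mean over all tested compounds plus 3 SD, cut at about 3.6% in these data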;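 note: higher inhibition means more luminescence from relief of DAX-1 repression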
# hgDAF12 agonist – agonists of H. glycines DAF-12 nuclear receptor; HEK293 GAL4-hgDAF12 UAS-luciferase reporter, agonist luminescence; normalized to butyrate control; activation, % at 6.8 µM; 370,000 tested, 1.8% active;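 active = activation above a cutoff set at the mean of all screened compounds plus 3 SD, cut at about 10% in these data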
# DAX1 inh-2 – NR0B1 (DAX1) inhibition; P51843; HEK293 Gal4-DAX1 luciferase reporter, luminescence; inhibition, % at 6.75 µM; 340,000 tested, 0.99% active;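 active = inhibition above the mean over all tested compounds plus 3 SD, cut at about 4.2% in these data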;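 note: inhibition shows as a rise in luminescence from relieved DAX1 repression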
# hcDAF-12 act – H. contortus DAF-12 activation, primary screen | HEK293 hcDAF-12 lit1-tk-luc reporter, luminescence; 0% DMSO, 100% Δ7-dafachronic acid | activation, % at 6.8 µM | 370,000 tested, 1.4% active;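 active = activation above the mean of all tested compounds plus 3 SD, cut at about 5.5% in these data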
# ssDAF-12 act – activates DAF-12 receptor from parasite S. stercoralis; HEK293 ssDAF-12/GRIP1 lit1-tk-luc reporter, luminescence; % of 3 µM dafachronic acid response; activation, % at 6.8 µM; 370,000 tested, 1% active;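 active = activation above the mean over all tested compounds plus 3 SD, cut at about 0.9% in these data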
# Hits are given with their value; i = inactive; nt = not tested or not shown. Sampled rows, rich in hits. Any-hit rate of the full collection: about 4.8%.
SMILES,Rev-erbA mod,DAX1 inh-1,hgDAF12 agonist,DAX1 inh-2,hcDAF-12 act,ssDAF-12 act
COc1ccc(S[C@]2(C(=O)N3CCN(c4ncccn4)CC3)CC(=O)N(C(=O)c3ccccc3)[C@@H]2c2ccc(OC)cc2)cc1,i,i,i,nt,i,i
CCC(C)N(C(=O)CNc1nnnn1-c1ccccc1)C(C)CC (stereo unspecified),i,i,i,nt,i,i
O=C(Cc1ccccc1[N+](=O)[O-])NCc1ccncc1,i,i,i,i,i,1.1
O=C(Nc1ccccc1)c1cc(-c2ccccc2Cl)no1,i,i,i,4.3,i,i
Cc1ccc(NC(=O)CNC(=O)COc2ccccc2)nc1,i,i,i,i,i,i
O=C(CCNC(=O)c1ccccc1Cl)Nc1ccncc1,i,i,i,i,i,i
CNC12CCc3cc(OC)c(OC)c(c31)-c1cc3c(cc1C2)OCO3 (stereo unspecified),i,i,i,nt,i,i
CC(C)(O)c1[nH]c2cc(F)ccc2c1C(C)(C)O,i,i,i,i,5.7,i
COC(=O)[C@]12C[C@H](CC(=O)NCCc3ccccc3OC)C(=O)N(Cc3ccco3)C1=C[C@H](C1CCCC1)O[C@@H]2C,i,i,i,nt,i,i
Cc1cc(C(=O)CSc2nc(N)cc(N)n2)c(C)n1C1CC1,i,i,i,i,i,i
O=C(NC1CCCCN(Cc2cccc(C(F)(F)F)c2)C1=O)c1ccc(-c2ccccc2)cc1 (stereo unspecified),i,i,i,nt,i,i
O=c1c2ccccc2oc2ccccc12,i,i,i,nt,i,i
NC(=O)C1(N2CCCCC2)CCN(S(=O)(=O)c2cc(Cl)ccc2Cl)CC1,i,i,i,4.6,i,i
Cc1cc2nc(C3CCCCC3)c(Cc3cccc(F)c3)n2c(C)c1Br,i,i,i,nt,i,1.7
CCNC(=O)NC(=O)COC(=O)c1ccccc1SCC(=O)NC(=O)NCC,i,3.9,12.3,i,7.9,2.3
CCN(Cc1ccccc1)c1ccc(N=Nc2nn(C)c(C)c2[N+](=O)[O-])cc1,i,i,i,i,i,i
COc1ccccc1N1CCN(C(=O)CCC(=O)O)CC1,i,i,i,5.5,i,i
Cc1cc(C)c(NC(=O)C2CCCN2CCO)c(C)c1 (stereo unspecified),i,i,i,i,i,i
Cc1ccc2c(c1)N(CC(=O)NCCCN1C(C)CCCC1C)C(=O)c1cccnc1O2 (stereo unspecified),i,i,i,4.8,i,i
CCOc1ccc(NC(=S)NC(=O)c2ccco2)cc1,i,i,i,i,i,i
O=c1cc(-c2ccc3c(c2)OCCO3)oc2ccc(Cl)cc12,i,i,12,i,i,i
Cc1cc2c(c(=O)o1)[C@@]1(C(=O)N(C)c3ccccc31)C1=C(CCC1=O)O2,i,i,i,nt,i,i
O=C(NCCc1ccccc1)c1ccccc1SCC(=O)N1CCCC1,i,i,i,i,6.4,1.2
CC(C)=CC(=O)Nc1nc2ccc([N+](=O)[O-])cc2s1,i,i,13,i,i,i
CC(=O)c1cccc(NC(=S)NC(=O)c2cncc(Br)c2)c1,i,i,i,i,i,i
SMILES,Rev-erbA mod,DAX1 inh-1,hgDAF12 agonist,DAX1 inh-2,hcDAF-12 act,ssDAF-12 act
COc1ccc(C(=O)C2(C(=O)NCc3ccccc3)CC(c3ccccn3)=NO2)cc1 (stereo unspecified),i,i,i,nt,i,i
COC(=O)c1cc(C(c2ccccc2O)C2CCCO2)n2cccc(C(C)(C)C)c12 (stereo unspecified),i,i,i,nt,i,i
O=C1C=CC2=C3c4cc(O)c(O)cc4CC3(O)COC2=C1O (stereo unspecified),i,i,i,5.2,i,i
Cc1cc(C)c(NC(=O)C2CCCN2C)c(C)c1 (stereo unspecified),i,i,i,8.0,i,i
O=C(CCNC(=O)c1ccccc1Cl)Nc1ccc(Br)c(C(F)(F)F)c1,i,i,i,i,i,19.4
Cc1ccc2c(c1)-c1c(cnn1CC(=O)NCCc1ccccc1F)CO2,i,i,i,nt,i,i
Cc1ccc(/C(N)=N/OC(=O)CCc2ccccc2)cc1,i,i,i,i,6.2,i
Cc1cccc([C@H]2[C@@H]3C=CCC[C@@H]3C(=O)N2Cc2ccccc2)c1,i,3.8,i,i,i,i
Cc1ccc(-c2cc(-c3ccccc3)nc(Cl)n2)cc1,i,i,i,i,6.0,i
COCCNC(=S)N(C)[C@H]1C[C@H]2c3[nH]c4c(-c5ccccc5)cccc4c3CCN2C[C@H]1[C@H](C)O,i,i,i,nt,i,i
CCc1nnc(NC(=O)c2sc3nc4c(cc3c2N)CCCCCC4)s1,i,i,i,i,i,i
c1ccc(CSCc2nc3ccccc3[nH]2)cc1,i,i,i,i,6.4,i
Cc1cccc(-n2nc(C)c3c(C(=O)O)cc(-c4cccs4)nc32)c1,i,i,i,4.6,i,i
FC(F)(F)c1cnc(Oc2cccc3ccccc23)c(Cl)c1,i,i,i,i,i,1.0
O=C(Nc1cccc(Cl)c1)N1CCc2ccccc2C1,i,i,i,i,i,i
NCCOc1cnn(-c2ccccc2Cl)c(=O)c1Cl,i,i,i,i,i,1.0
CCN(CC)S(=O)(=O)c1ccc(NS(=O)(=O)c2ccc(F)cc2)cc1,i,i,i,i,i,i
C[C@H]1[C@@H](OC(=O)Nc2cccc(C(F)(F)F)c2)CC[C@@]23CCCN2C(=O)CCC[C@@H]13,i,nt,i,nt,i,i
O=C(CCc1ccccc1)N[C@H]1[C@@H](OC(=O)C2CC2)CCC[C@@]12C(=O)N(Cc1ccccc1)c1ccccc12,i,i,i,nt,i,i
CC(=O)OCC(=O)N1CCN(C(=O)C(=O)c2cccc(C(F)(F)F)c2)CC1,i,i,i,nt,i,i
O=C(N/N=C/c1cccnc1)c1cc(-c2ccc(Cl)cc2)nc2ccccc12,i,i,i,5.6,i,i
COc1ccc(CNC(=O)[C@@H](NC(=O)C2CCN(C(=O)[C@@H](N)CC(C)C)CC2)C(C)C)cc1,i,i,i,i,i,i
COc1ccc(C(CC(=O)c2ccc3c(c2)OCO3)C(=O)O)cc1OC (stereo unspecified),i,i,i,i,i,4.0
COC1C(O)C(O)C(O)C(O)C1O (stereo unspecified),i,i,i,4.9,i,i
Fc1ccccc1COc1ccc(Br)cc1CNCC1CCCO1 (stereo unspecified),i,i,i,i,i,i
SMILES,Rev-erbA mod,DAX1 inh-1,hgDAF12 agonist,DAX1 inh-2,hcDAF-12 act,ssDAF-12 act
COc1ccc(CNC(=O)[C@@H](NC(=O)C2CCN(C(=O)[C@@H](N)CCSC)CC2)C(C)C)cc1,i,i,i,5.9,i,i
COc1ccc2nc(NC(=O)c3ccccc3C(=O)O)sc2c1,i,i,i,i,5.7,i
CC(c1nccs1)N(C)C(=O)CCc1nnc(Cc2c[nH]c3ccccc23)o1 (stereo unspecified),i,i,i,i,i,3.5
Cc1cccc(C(=O)Nc2cccc(OC(=O)c3cccc(C)c3)c2)c1,i,i,13,i,i,i
CCN(C(=O)CN1CCCc2cc(C)ccc21)c1c(N)n(Cc2ccccc2)c(=O)[nH]c1=O,i,i,i,i,i,i
Nc1nnc(Cc2ccc(Cl)cc2Cl)s1,i,i,i,i,i,i
COc1cccc(OCc2cc(C(=O)N3CCCC3c3ccccn3)no2)c1 (stereo unspecified),i,i,12,i,i,i
CC(NC(=O)C(=O)N/N=C\c1cccc([N+](=O)[O-])c1)c1ccccc1 (stereo unspecified),i,i,i,5.0,i,i

# Screens as filed in PubChem.
